# EBV gp42 block = blocks Epstein-Barr virus glycoprotein 42 binding; AID 1085; Fluorescence polarization binding assay, mP read-out; inhibition, % (tested at 21.74 µM); hit rate 0.42% among 220,000; Q1HVG2; in the data active = inhibition above about 50%
# Target sequence (Q1HVG2 whole entry, looked up): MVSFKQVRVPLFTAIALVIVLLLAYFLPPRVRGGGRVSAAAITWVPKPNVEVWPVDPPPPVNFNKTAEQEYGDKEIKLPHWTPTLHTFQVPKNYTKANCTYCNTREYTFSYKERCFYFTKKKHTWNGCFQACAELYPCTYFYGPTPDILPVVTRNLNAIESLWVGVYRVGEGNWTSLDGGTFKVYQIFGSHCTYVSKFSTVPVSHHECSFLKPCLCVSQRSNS
# E coli Lon inh = E. coli protease La inhibition | P0A9M0 | purified E. coli Lon protease, fluorescence polarization | inhibition, % at 7.94 µM | hit rate 0.42% among 360,000 | AID 602123; in the data active = inhibition above about 13%, passing the limit was not always enough;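 also: 0% = enzyme with probe and DMSO and 100% = no enzyme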
# GLD-1 TGE inh = GLD-1-TGE RNA interaction inhibition (C. elegans); inhibition, % at 5.96 µM; AID 2280; purified GLD-1 + fluorescein TGE RNA, fluorescence polarization; hit rate 0.44% among 320,000;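 active = percent inhibition above a per-plate cutoff, the plate mean of test compounds plus 3 SD, cut at about 30% in these data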;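 also: 0% = DMSO wells with GLD-1 and probe and 100% = wells lacking GLD-1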
# Bcl-xL primary = Bcl-xL (human) inhibition | Q07817 | GST-Bcl-xL / FITC-Bim BH3 peptide fluorescence polarization | inhibition, % at 10.9 µM | hit rate 0.7% among 320,000;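 active = inhibition above the mean of all tested compounds plus 3 SD, cutoff set per campaign, cut at about 30% in these data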;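 also: 0% = DMSO wells and 100% = unlabeled Bim-BH3 peptide competitor; inhibitors lower millipolarization by displacing the labeled peptide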
# MEX-5 binding = C. elegans MEX-5 TCR-2 RNA binding activity; activity score (negative = inhibition of binding), % at 10 µM; Q9XUB2; hit rate 0.38% among 300,000; MEX-5/FITC-TCR2 RNA binding, fluorescence polarization; active compounds read low;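 active = inhibition past about -25% in most replicates, and total fluorescence under double the plate's negative control median, limit read from the data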;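 also: 0% = DMSO and -100% = 5 µM competing unlabeled TCR2 RNA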
# Active calls of the source: *; ? = inconclusive; · = not tested or not shown; + = active, no number; ! = not confirmed by another sample. This is a sample that favours compounds with a hit; in the whole collection about 1.3% have one here.
SMILES,EBV gp42 block,E coli Lon inh,GLD-1 TGE inh,Bcl-xL primary,MEX-5 binding
Cc1cc(C)n(-c2ccc(NC(=O)C3CCCCN3C(=O)c3ccoc3C)cc2)n1 (configuration not stated),·,-8,6,0,-1
COc1ccccc1CN(Cc1cc2cc3c(cc2[nH]c1=O)OCCO3)Cc1nnnn1Cc1ccco1,-7,3,14,32*,4
COc1ccc2c3c(cccc13)OC2=O,·,7,0,0,-1
Cc1sc2nc3ccc(NCc4ccco4)nn3c(=O)c2c1C,11,7,10,34*,·
CC1(C2CC2)NC(=O)N(CC(=O)Nc2ccc(F)cc2F)C1=O (configuration not stated),·,0,-5,1,·
Cc1ccc(S(=O)(=O)N2CCN(C(=O)c3ccc(-n4cncn4)c([N+](=O)[O-])c3)CC2)c(C)c1,·,-12,·,·,·
COc1cc(C2C(C#N)=C(N)OC3=C2C(=O)CCC3)c([N+](=O)[O-])cc1OC (configuration not stated),83*,50*,98*,156*,-63*
COc1cc([N+](=O)[O-])ccc1NC(=S)Nn1cnnc1,·,-7,1,36*,-2
CC1=CC(C#N)(C#N)C(C#N)(C#N)C(c2ccccc2)N1 (configuration not stated),114*,·,119*,145*,-53*
O=C(CSc1nc2ccccc2n1CCc1ccccc1)N1CCOCC1,-23,2,0,-4,·
CC(C(=O)Nc1cccnc1)N1C(=O)c2ccccc2C1=O (configuration not stated),-12,2,3,3,-1
CCOc1ncccc1C(=O)Nc1cccc(-n2cnnn2)c1C,·,-8,-1,·,·
Oc1cccc(/C=N/N=C/c2cccc(O)c2O)c1O,·,-4,-1,4,-37*
O=C(Nc1cccc(Cl)c1)c1cc(N=Nc2ccc([N+](=O)[O-])cc2Cl)ccc1O,79*,5,-6,1,0
O=C(Nc1ccccn1)C(=O)Nc1ccccn1,-9,-2,0,4,0
CN1C(=O)c2cccc3c(Br)ccc(c23)C1=O,·,-2,14,22,-4
CCC(C)c1ccccc1N1CC(C(=O)N(C)CC(=O)Nc2cccc(F)c2)CC1=O (configuration not stated),·,-2,12,1,0
CN1CCC2(CC1)C1CN(C)CC=C1C(C#N)=C(N)C2(C#N)C#N (configuration not stated),76*!,0,20,120*,?
Cc1cc(C(=O)N/N=C2\CCCC(=O)C2)c2ccccc2n1,-7,15,74*,26,-5
NC(=S)N/N=C/c1ncc(C(F)(F)F)cc1Cl,10,17,101*,146*,-2
N#Cc1c2n(c3c(-c4ccccc4)ncnc13)CCC2,2,-13,3,3,0
NS(=O)(=O)c1ccc(-c2cccc(/C=C3\SC(=O)NC3=O)c2)cc1,·,-4,0,-2,-36*
CNc1ccc(/C=C\CCCO)cn1,·,-3,·,·,·
CN1/C(=C/C=C(C#N)C#N)C(C)(C)c2ccccc21,54*,-1,-114,47*,-87*
CCN(C(=O)c1ccc(S(=O)(=O)N2CCCCC2)cc1)C1CCS(=O)(=O)C1 (configuration not stated),·,-5,4,9,2
SMILES,EBV gp42 block,E coli Lon inh,GLD-1 TGE inh,Bcl-xL primary,MEX-5 binding
COc1ccc(OC)c2c1C(=O)c1ccccc1C2=O,+,·,+,+,?
COCCCn1c(N)c(-c2nc3ccccc3n2C)c2nc3ccccc3nc21,-15,-47,-10,-2,-34*
N#CC1=C(N)N2C(=C(C#N)C1c1ccccc1)Sc1ccccc12 (configuration not stated),90*,·,-3,-1,-33*
CCOC(=O)CNC(=O)CSc1nc(Cc2ccccc2)nc2ccccc12,·,0,7,4,0
CCN(CC)CCNC(=O)c1ccc(NC(=O)c2ccc3c(c2)CCC3)cc1,·,-5,14,48*,0
COc1ccc(-n2c(O)c(/C=N/Nc3nc(C)cc(C)n3)c3ccccc3c2=O)cc1OC,-6,4,-4,8,1
